Assay outcomes deposited in PubChem by several laboratories.
Rows were chosen to be rich in hits. Some 0.6% of all compounds tested hit in one or more screens of this group.
CD11b adhes inh: blocks human CD11b/CD18 adhesion to fibrinogen. inhibition, % at 10 µM. K562 CD11b/CD18 adhesion to fibrinogen, ATPlite luminescence; Mn2+ added to activate the integrin. AID 1497. P05107+P11215. hit rate 0.54% among 93,000;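 active means primary inhibition of 50% or more at 10 µM, then 40% or more on retest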
WNV protease inh: inhibitors of West Nile virus NS2B-NS3 protease | P06935 | WNV NS2B-NS3 protease, fluorogenic substrate Ex360/Em465; hits give low values | z-score (concentration not given with the values) | hit rate 0.18% among 65,000 | AID 577; in the data active means z-score below about -3
Target sequence (P06935 1371-1501 limits assumed): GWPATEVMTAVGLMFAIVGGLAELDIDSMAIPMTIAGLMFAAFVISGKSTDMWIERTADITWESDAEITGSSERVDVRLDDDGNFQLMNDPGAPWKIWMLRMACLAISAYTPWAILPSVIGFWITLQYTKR
Target sequence (P06935 1502-1679 limits assumed): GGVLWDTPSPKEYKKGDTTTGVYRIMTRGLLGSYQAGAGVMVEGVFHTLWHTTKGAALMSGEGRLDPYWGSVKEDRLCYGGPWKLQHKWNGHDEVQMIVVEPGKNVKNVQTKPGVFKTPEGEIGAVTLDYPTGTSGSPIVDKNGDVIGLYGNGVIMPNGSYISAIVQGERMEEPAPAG
Mac1 fbg enh: CD11b/CD18-fibrinogen binding enhancement | AID 1499 | K562 CD11b/CD18 adhesion to fibrinogen, ATPlite luminescence | activation, % at 10 µM | hit rate 0.07% among 93,000 | P05107+P11215;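 active means 10 µM primary screen giving 50% or more activity, confirmed by 40% or more on retest at that dose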
An asterisk follows results filed as active; · = no result shown.

SMILES | CD11b adhes inh | WNV protease inh | Mac1 fbg enh
CCOC(=O)N1CCN(C(=O)c2cn(CC)c3cc(N4CCN(C)CC4)c(F)cc3c2=O)CC1 | · | 0.46 | ·
Cc1noc(C)c1CSc1nc2ccccc2nc1NS(=O)(=O)c1ccc(Cl)cc1 | 98* | 1.8 | -8
CCCCNC(=O)c1sc(=S)n2c1[nH]c(=O)c1ccccc12 | 97* | 1.6 | -10
Clc1ccc(CCNc2ncnc3nc[nH]c23)cc1 | 60* | 0.57 | -9
Cc1nn(-c2ccccc2)c(Cl)c1CN(C(=O)CCl)c1cccc2ccccc12 | 38 | · | -6
CCCCCC1CC(CC(=O)Nc2ccc([N+](=O)[O-])cc2)C(=O)O1 (configuration not stated) | 32 | · | 3
CCCn1c(C)nc2c(c1=O)c1nc3ccccc3nc1n2CCC1=CCCCC1 | 0 | 1.1 | 62*
COc1cc(/C=N/Nc2ccccc2)ccc1OC(=O)c1cccs1 | 39 | · | 9
CC1CCC(C(C)C)C(OC(=O)Cn2c(-c3ccc(F)cc3)[n+](C)c3ccccc32)C1 (configuration not stated) | 64* | · | -4
Brc1ccc(-c2csc(NNC3=NCCCCC3)n2)cc1 | 6 | · | -1
CC(=O)c1cccc(NC(=O)COC(=O)[C@@H](NC(=O)OCc2ccccc2)C(C)C)c1 | 6 | · | 6
CCCn1nc([N+](=O)[O-])c(C(C#N)c2nc3ccccc3s2)c(Cl)c1=O (configuration not stated) | 95* | · | -8
Cc1ccc(S(=O)(=O)C(C#N)c2nc3ccccc3nc2N2CCCCC2)cc1 (configuration not stated) | 27 | -0.13 | -4
Cc1cc(N2CCN(C3CCCC3)CC2)n2nc(C)c(-c3ccccc3)c2n1 | · | 0.11 | ·
O=C(Nc1nncs1)C1COc2ccccc2O1 (configuration not stated) | -2 | -1 | 1
Cc1cccc(/C=C/C(=O)c2cc(Br)ccc(=O)c2O)c1 | 85* | · | -7
CCOc1ccc(NC(=O)N(CCN2CCOCC2)Cc2ccc3c(c2)CCCN3CC)cc1 | · | -0.92 | ·
CC(=O)c1c(C)[nH]c(C(=O)CSc2nc3ccc(C)cc3[nH]2)c1C | -2 | · | -1
Cc1ccc(-n2nnnc2-c2cnc(-c3cccnc3)nc2C(F)(F)F)cc1 | 16 | · | -2
O=C(C[n+]1cc(-c2ccccc2)n2c1CCC2)OCc1ccccc1 | 10 | · | 1
CCCCN=C1NC(=O)C(CC(=O)NCCc2ccc(OC)cc2)S1 (configuration not stated) | 22 | · | -1
O=C(c1csc2c1CCCC2)n1cccn1 | · | -0.05 | ·
CC(C)c1ccccc1NC(=O)COC(=O)Cc1ccsc1 | 11 | · | 0
Cc1ccc(S(=O)(=O)c2c(N)n(-c3ccccc3)c3nc4ccccc4nc23)cc1 | -4 | · | 0
CCOCCCn1c(=N)c(C(=O)Nc2cc(C)on2)cc2c(=O)n3ccccc3nc21 | · | 0.12 | ·
SMILES | CD11b adhes inh | WNV protease inh | Mac1 fbg enh
CCN(CC)C(=O)c1sc(NC(=O)c2ccc(OC)c([N+](=O)[O-])c2)c(C#N)c1C | 45 | · | -5
CC(C)c1noc2ncc(C(=O)c3cc(Cl)cc(Cl)c3O)cc12 | 95* | · | -11
O=C(O)c1cnc(-c2ccccc2)nc1Sc1cccc(Cl)c1 | 62* | · | -6
CCCSc1nnc(CNC(=O)C23CC4CC(CC(C4)C2)C3)n1Cc1ccccc1 | -2 | · | 12
Cc1ccc2occ(/C=C/C(=O)c3ccccc3O)c(=O)c2c1 | 4 | · | 12
CCn1c(Oc2ccc(Oc3ncc(Cl)cc3Cl)cc2)nc2c1c(=O)n(C)c(=O)n2C | · | -1.1 | ·
CCCCCn1c(=NC(C)=O)c(C#N)cc2c(=O)n3cccc(C)c3nc21 | · | 0.88 | ·
Cc1noc(C)c1CSCC(=O)N1CCN(c2ccc(F)cc2)CC1 | 22 | 0.27 | 0
Cc1ccc(-c2noc(CN(C(=O)C34CC5CC(CC(C5)C3)C4)C(C)C)n2)cc1 | · | 2.5 | ·
O=C(CSc1nc2ccccc2o1)Nc1nc2c(s1)CCCC2 | · | 1.5 | ·
O=C(Oc1cc2oc(=O)c3c(c2cc1Cl)CCCC3)c1ccco1 | · | 0.34 | ·
CCOC(=O)c1cnn(-c2cc(Oc3cccc(C)c3)ncn2)c1N | -1 | · | -4
CN(C)c1ccc(/C=C/c2ccc3ccccc3[n+]2C)cc1 | 79* | · | -7
COc1cc(NC(=O)CSc2ncnc3c2cnn3Cc2ccccc2)cc(OC)c1 | 64* | · | 0
CCOc1ccc(Br)cc1/C(C)=N\NC1=NCCN1 | 84* | · | -6
CC(=O)Nc1cc2nn(-c3ccccc3)nc2cc1Cl | -12 | 1.1 | -1
COc1ccccc1-c1c(C(F)(F)F)oc2cc(OC(=O)c3ccc([N+](=O)[O-])cc3)ccc2c1=O | 25 | · | -1
FC(F)Sc1ccc(NC(=S)NCC2CCCCC2)cc1 | 92* | · | -10
COc1cc(/C=C(\C#N)c2nc3ccccc3[nH]2)c([N+](=O)[O-])cc1OCc1ccccc1 | -1 | · | 31
CCOC(=O)C(=O)/C(=C\N(C)C)c1onc(-c2c(F)cccc2Cl)c1C(=O)OC | -2 | · | -5
COc1ccc(CCNC(=O)CSc2nncn2N)cc1OC | -3 | -0.22 | 0
CCOC(=O)c1cnn(-c2cc(Oc3ccccc3)ncn2)c1N | 52* | · | 0
CS(=O)(=O)N(CC(=O)NCc1ccncc1)Cc1ccc(Cl)cc1 | -26 | -0.66 | 2
COc1ccccc1/C=C/C=N/NC(=O)c1ccc(=O)n(C)c1 | -8 | · | 1
Cn1c(=O)oc2cc(S(=O)(=O)N3CCCC(C(=O)N4CC=C(c5ccccc5)CC4)C3)ccc21 (configuration not stated) | 61* | -0.64 | -3
SMILES | CD11b adhes inh | WNV protease inh | Mac1 fbg enh
O=C(NC1CCCCC1)c1sc(=S)n2c1[nH]c(=O)c1ccccc12 | 105* | -0.39 | -10
COc1ccc(/C=C2\SC(=NCc3ccccc3)NC2=O)cc1 | -10 | · | 7
O=C(COc1ccccc1Cl)N1CCN(c2ccc([N+](=O)[O-])c(N3CCOCC3)c2)CC1 | 8 | · | 5
COc1ccc(NS(=O)(=O)c2ccc(-n3nnc4ccccc43)c([N+](=O)[O-])c2)cc1 | 7 | · | 0
O=C(c1ccco1)N(CCCN1CCOCC1)c1nc(-c2ccc(F)cc2)cs1 | 11 | -0.93 | -1
CC1=CC(C)(C)N(S(=O)(=O)c2ccc(C)cc2)c2ccccc21 | 52* | · | -5
CCOc1cc(/C=C2\C(=O)N(c3ccc(C(N)=O)cc3)N=C2C)ccc1OC(=O)c1cccs1 | 8 | · | 81*
COc1ccc(S(=O)(=O)n2nc(OC(=O)c3ccccc3Br)cc2N)cc1 | 12 | -4.2* | -5
COc1cccc2c1C(=O)O/C2=C/c1ccc2c(c1)OCO2 | 52* | · | 0
CCCN1CCCc2cc(CN(CCCN3CCOCC3)C(=O)Nc3ccc(OCC)cc3)ccc21 | 65* | · | 0
